Screening results from PubChem.
This is a sample that favours compounds with a hit; in the whole collection about 4.7% have one here.
D1 agonist: human D1 receptor agonism; activation, % at 2 µM; P21728; HEK293 T-REx D1 cells, calcium flux, agonist mode; hit rate 1% among 360,000; note: 0% is about no effect
Target sequence (P21728 whole entry, looked up): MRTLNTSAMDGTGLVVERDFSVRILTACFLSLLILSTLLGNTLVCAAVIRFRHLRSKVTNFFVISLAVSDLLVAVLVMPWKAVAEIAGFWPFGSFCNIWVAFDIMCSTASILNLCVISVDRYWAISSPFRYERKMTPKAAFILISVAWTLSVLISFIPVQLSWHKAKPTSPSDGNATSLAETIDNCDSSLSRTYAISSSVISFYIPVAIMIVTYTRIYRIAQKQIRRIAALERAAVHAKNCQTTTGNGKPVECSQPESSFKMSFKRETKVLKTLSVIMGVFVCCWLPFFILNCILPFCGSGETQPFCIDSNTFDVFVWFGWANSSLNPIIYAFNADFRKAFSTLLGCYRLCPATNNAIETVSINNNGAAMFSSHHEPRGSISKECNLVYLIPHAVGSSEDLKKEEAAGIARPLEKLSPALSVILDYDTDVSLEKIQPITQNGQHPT
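Agonism was scored from calcium flux recorded over 180 s (1 read/s) after pintool compound addition, following a 10-cycle baseline. Cells were inducible force-coupled HEK293 TREx D1, plated overnight at 30 C and loaded with no-wash calcium dye.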
TRHR PAM: TRH receptor (human) allosteric enhancement | TRHR cells, fluo-8 calcium fluorescence, EC20 TRH enhancement | P34981 | AID 493056 | enhancement, % at 2 µM | hit rate 0.66% among 360,000; in the data active = enhancement above about 30%; note: 0% is about no effect
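TRHR-expressing cells loaded with fluo-8 calcium dye were read kinetically (ex 480/em 530) during compound addition, then stimulated with an EC20 of TRH (10 nM final). Enhancement of the Gq-mediated intracellular calcium response was scored.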
D1 antagonist: antagonists of human D1 dopamine receptor; P21728; HEK293 TREx D1 cells, calcium flux, dopamine EC80; stronger effect = lower value; activity change, negative = inhibition, % at 10 µM; hit rate 3.2% among 360,000; AID 504652; in the data active = activity change below about -30%; note: % is set by controls: 0 for no effect and ±100 for the full control effect
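Allosteric or orthosteric antagonism assessed as attenuation of the calcium response to EC80 dopamine, added 180 s after compound, in induced HEK293 Trex D1 cells loaded with no-wash calcium dye.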
TRHR agonist: agonists of human TRH receptor. activation, % at 2 µM. TRHR cells, calcium flux fluo-8, FDSS agonist mode. hit rate 0.18% among 360,000; note: 0% is about no effect
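Agonist-mode FDSS calcium read (Ex 480/Em 530, 1 s cycles) in 1536-well TRHR cells with fluo-8 dye, after 10-cycle baseline and 23 nL compound addition; TRH at EC20 (10 nM final) added afterwards for the enhancer phase.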
D1 PAM: human D1 dopamine receptor positive modulation; HEK293 TREx D1 cells, calcium flux, dopamine EC20 potentiation; potentiation, % at 10 µM; hit rate 0.036% among 360,000; in the data active = potentiation above about 30%; note: 0% is about no effect
Active calls of the source: *. Cut-off read from the data, not from the text of the source, unless noted: active = activation above about 30%; inactive = the rest.

O=C1OC2(c3ccccc31)c1cc(I)c(O)c(I)c1Oc1c2cc(I)c(O)c1I was read as D1 agonist 411*, TRHR PAM -10, D1 antagonist -42*, TRHR agonist 242* and D1 PAM -1.
`COC(=O)N=Nc1c(O)[nH]c2ccc(Br)cc12` gave D1 agonist -1, TRHR PAM -2, D1 antagonist 20, TRHR agonist 0 and D1 PAM -2.
For COc1cc(C(=O)N2CCN(C(=O)C3CC3)CC2)cc(OC)c1OC the results were D1 agonist 1, TRHR PAM 3, D1 antagonist -42*, TRHR agonist 0 and D1 PAM -19.
For O=C1CCCC(=O)N1c1ccc(N2CCN(c3ccc([N+](=O)[O-])cc3)CC2)c([N+](=O)[O-])c1 the results were D1 agonist 1, TRHR PAM -7, D1 antagonist -16, TRHR agonist 1 and D1 PAM -1.
`O=C(c1ccc(Cl)c(S(=O)(=O)N2CCCCC2)c1)N1CCCC1` gave D1 agonist 1, TRHR PAM 10, D1 antagonist 27, TRHR agonist 2 and D1 PAM -4.
For CC(c1nnc(SCC(=O)Nc2cc([N+](=O)[O-])ccc2F)n1Cc1ccccc1)N(C)C (stereo not drawn) the results were D1 agonist 3, TRHR PAM 5, D1 antagonist 7, TRHR agonist 0 and D1 PAM -3.
COC(=O)Cn1c2nc3ccccc3nc2c2cccc(C)c21 was read as D1 agonist 0, TRHR PAM 2, D1 antagonist 17, TRHR agonist 0 and D1 PAM -9.
CCOc1ccc(NC(=O)Cn2nc(CC)n3c(cc4sccc43)c2=O)cc1 was read as D1 agonist 1, TRHR PAM 7, D1 antagonist -1, TRHR agonist 0 and D1 PAM -3.
For CCOC(=O)C1CCN(Cc2cc(=O)oc3cc(C)ccc23)CC1 the results were D1 agonist 3, TRHR PAM -1, D1 antagonist -7, TRHR agonist -1 and D1 PAM -1.
CN(Cc1ccccc1Br)C(=O)CN1C(=O)NC2(CCCCCC2)C1=O was read as D1 agonist -1, TRHR PAM -22, D1 antagonist -76*, TRHR agonist -1 and D1 PAM -5.
`CCOC(=O)c1ccc(NC(=O)C2CCCN(c3ccc(Sc4ccc(C)cc4)nn3)C2)cc1` (stereo not drawn) gave D1 agonist 4, TRHR PAM 5, D1 antagonist -2, TRHR agonist 2 and D1 PAM 4.
Screening O=C(NCCCN1CCN(c2ccccc2)CC1)C1CCCN(c2ncnc3c2nc2n3CCCCC2)C1 (stereo not drawn) returned D1 agonist 1, TRHR PAM 2, D1 antagonist -30*, TRHR agonist 0 and D1 PAM -19.
Cc1ccc(Cn2c(SCc3cccnc3)nc3c2c(=O)n(C)c(=O)n3C)cc1 was read as D1 agonist 2, TRHR PAM -1, D1 antagonist 14, TRHR agonist -1 and D1 PAM -1.
CC(=O)c1ccc(S(=O)(=O)Nc2cccc(-c3ccc4nncn4n3)c2)cc1 was read as D1 agonist 0, TRHR PAM 3, D1 antagonist -37*, TRHR agonist 0 and D1 PAM -2.
Screening CS(=O)(=O)N(CC(=O)NCCSCc1ccccc1)c1cc(C(F)(F)F)ccc1Cl returned D1 agonist 9, TRHR PAM -5, D1 antagonist 2, TRHR agonist 0 and D1 PAM -3.
For CCNC(=S)/N=C(/Nc1ccc(OC)cc1)Nc1nc(C)cc(C)n1 the results were D1 agonist 0, TRHR PAM 3, D1 antagonist 4, TRHR agonist 0 and D1 PAM -2.
`CCOC(=O)c1cc(C#N)c(NCc2ccccc2)nc1C` gave D1 agonist 5, TRHR PAM -5, D1 antagonist -43*, TRHR agonist 0 and D1 PAM -6.
COc1cc2cc(C(=O)O)n(C)c2c(OC)c1OC was read as D1 agonist 6, TRHR PAM 14, D1 antagonist -37*, TRHR agonist 1 and D1 PAM -3.
Screening CCC(C)(C)NC(=O)C(c1cccs1)N(CC1CCCO1)C(=O)Cn1nnc2ccccc21 (stereo not drawn) returned D1 agonist 0, TRHR PAM 38*, D1 antagonist 3, TRHR agonist -1 and D1 PAM 0.
